Source: PubChem BioAssay AID743279 (National Center for Advancing Translational Sciences (NCATS), 2014)
Hit rate of the full screen: of about 360,000 compounds, about 17,000 (4.7%) were called active. Inconclusive results (about 5%) are left out. Cut-off read from the data, not from the text of the source: active = activity change below about -50%; inconclusive = mostly about -30% to -49%; inactive = weaker than that. The sample as a whole holds a higher share of actives than the screen did.

Test: qHTS for Inhibitors of Inflammasome Signaling: IL-1-beta AlphaLISA Primary Screen
Details: THP-1 LPS/ATP IL-1B secretion, 16 h; at 57.5 µM, hits give low values
Method in brief: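 Secreted IL-1B measured by AlphaLISA bead assay after 16 h compound exposure of THP-1 cells; compounds (final up to 57.5 uM) added 1 h before LPS (250 ng/mL) and ATP (1.25 mM) stimulation; lower signal means less secretion.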
% is set by controls: 0 for no effect and ±100 for the full control effect.

Activity change, active:
C/C(=N\NC(=O)c1ccccc1F)c1ccccn1 -100%, Cc1ccc(/C=C2/SC(=S)N(CCC(=O)NCCCN3CCOCC3)C2=O)cc1 -83.3%, CCCCCOc1ccc(CSC2=NCCN2)cc1[N+](=O)[O-] -93.2%, NC(c1csc(NC(=O)Nc2ccccc2Oc2ccccc2)n1)c1ccccc1Cl (stereo not drawn) -71.7%, O=C1c2ccccc2C(=O)c2c1cccc2N1CCN(CCO)CC1 -59.1%, CCOC(=O)CSc1nccc(N(C)C)c1C#N -70.3%, Cc1ccc(Cn2c(C)nc3c(c2=O)c2nc4ccccc4nc2n3Cc2ccco2)cc1 -83.5%, CCN(CCCNC(=O)c1ccc2c(c1)NC(=O)CN2C)c1cccc(C)c1 -98.2%, CSc1ncnc2c1ncn2CC(=O)C1CCC2C3CCC4=CC(=O)CCC4(C)C3CCC12C (stereo not drawn) -64.8%, C[C@@H]1C(c2ccc(F)cc2)=NN(c2ccc(Br)cc2)[C@H]1C(=O)N1CCOC1=O -54.4%, CCc1ccc(/C=C2\SC(N3CCOCC3)=NC2=O)cc1 -62.4%, O=C(CCCN1CCc2[nH]c3ccc(F)cc3c2C1)c1ccc(F)cc1 -79.8%, CC(C)n1c(NCc2c[nH]c3ccccc23)nc2ccccc21 -81.7%

Activity change, inactive:
COc1ccc(NS(=O)(=O)c2ccc(NC(=S)NC(=O)/C=C/c3ccc(C)cc3)cc2)nn1 -26.8%, O=S1(=O)CCN(C2CCCCCCCCCCC2)CC1 26.7%, CC(=O)C1=C(O)C(=O)N(c2ccc(S(N)(=O)=O)cc2)C1c1ccccc1F (stereo not drawn) 7.68%, Nc1nnc(SCC(=O)Nc2ccc3nc(SCC(=O)Nc4ccccc4)sc3c2)s1 -29.4%, O=C(NNC(=O)c1ccc2ccccc2c1)c1ccc(Cl)cc1 -7.64%, Cc1cc(C(C)(C)C)cc(S(=O)(=O)Nc2ccc(C(=O)O)cc2)c1C 0%, Cc1ccc(C(CNC(=O)Nc2cccc(C)c2)N2CCN(C)CC2)cc1 (stereo not drawn) -20.1%, COc1cccc(CNc2nc3nc4c(c(=O)n3[nH]2)CCC4)c1 -4.67%, CN(C)c1ccc(/C=N/Nc2cc(N3CCOCC3)nc(N3CCOCC3)n2)cc1 -1.5%, FC(F)(F)c1cccc(NC(=S)Nc2cccc(Cl)c2)c1 -14.7%, O=C(CN(C(=O)CCC(=O)Nc1nccs1)c1ccc(F)cc1)NCc1ccc2c(c1)OCO2 -10.1%, COCCCNC(=O)c1cccc2c(-c3ccc(O)c(OC)c3)coc12 2.52%, Cc1ccc(S(=O)(=O)N2CCOCC2)cc1NC(=O)c1ccncc1 6.64%, O=c1c(-c2ccc(Cl)cc2)[n+]([O-])c2ccccc2n1OCc1nc2ccccc2[nH]1 14.2%, COc1ccc(NC(=S)NCCN2CCC(C)CC2)cc1 -11.9%, Cc1cccc(C)c1NC(=O)CN1CCN(c2ccc(F)cc2)CC1 21.6%, CC1C(=O)Nc2ccccc2N1C(=O)c1ccc(F)cc1F (stereo not drawn) 10.1%, CCN(CC)C(=O)N1CCN(C(=O)c2ccc(C)cn2)CC1 13.6%, C[C@H](CO)N1C[C@H](C)[C@@H](CN(C)Cc2ccc3c(c2)OCO3)OCc2cnnn2CCCC1=O 19.4%, COc1cccc(-c2cc(NC(C)=O)c3ncc(-c4cccc(C(C)=O)c4)n3c2)c1 7.02%, Cc1ccccc1C(=O)NCC(c1ccco1)N1CCc2ccccc21 (stereo not drawn) -20.8%, CC(C)c1cc(C(=O)N(C)C2CCCN(Cc3ccccc3F)C2)n(C)n1 (stereo not drawn) 41.9%, COc1ccc(C(=O)NCC(=O)N/N=C/c2cccnc2)cc1 16.9%, CCN(CC)CCCNC(=O)CCn1nc(-c2ccc(Cl)cc2)ccc1=O 0.889%, Cc1ccc(OCC(=O)NC(C)c2ccccc2)cc1C (stereo not drawn) 9.86%, COCCNc1ccc(-c2n[nH]c(=O)c3ccccc23)cc1[N+](=O)[O-] 20.3%, Cn1c(Nc2cccc(Cl)c2)nc2ccccc21 -6.01%, CC(=O)CSc1nc(CCc2ccccc2)c(C#N)c(=O)[nH]1 3.36%, Cc1cccc(C(=O)N2CCN(S(=O)(=O)N3CCCCC3)CC2)c1 0%, COc1ccc(Cn2c(=O)oc3ccccc32)cc1 -4.96%, CSc1ncnc2c1ncn2CCCNCC1CCCCC1 16.5%, COc1ccc(C2=Nc3ccccc3NC(=O)C2N(C(=O)c2cc3ccccc3[nH]2)c2ccccc2)cc1 (stereo not drawn) 16.6%, Cc1ccc(S(=O)(=O)N2C[C@]3(O)C[C@@H]4C(=O)N(c5ccccc5)C(=O)[C@@H]4C[C@]3(OC(=O)NC3CC3)C2)cc1 -19.7%, COc1ccc(C2(C)NC(=O)N(CC(=O)c3ccc4c(c3)OCO4)C2=O)cc1 (stereo not drawn) 6.28%, Cc1cc(C)c2[nH]c(=O)c(C(c3nnnn3Cc3ccc4c(c3)OCO4)N3CCCC3)cc2c1 (stereo not drawn) -10.3%, COc1ccc(C(=O)N2CCCCC2c2cc(C(=O)Nc3ccccc3)no2)cc1 (stereo not drawn) -3.11%, Cn1cnnc1SCC(=O)Nc1ccc(N2CCOCC2)cc1 19.7%, COC(=O)C1=CO[C@@H](O[C@@H]2O[C@H](CO)[C@@H](O)[C@H](O)[C@H]2O)C2C1C[C@H](O)[C@@H]2C (stereo partly drawn) 15.4%, S=C(NN=Cc1ccccn1)Nc1ccccn1 68.2%, COc1ccccc1/C=C/C=N/n1c(-c2ccc(Cl)cc2Cl)n[nH]c1=S 0%, CN(CC(=O)NC1CCCCC1)S(=O)(=O)c1ccc(Br)s1 2.52%, O=C(N/N=C\c1ccc(Br)cc1)c1ccc(Cn2cccn2)o1 -3.71%, COC(=O)c1ccc(C23CC4(C2)[C@H](CN(Cc2cccnc2)[C@@H]4c2ccccc2)C3c2ccc(Cl)nc2)cc1 (stereo partly drawn) 24%, COc1ccc(NC(=O)C2(C)Cc3c(-c4ccc(C(N)=O)cc4)ccnc3O2)cc1 (stereo not drawn) 0%, Cc1cccc(C)c1Cn1c(C)c(C(=O)NCc2cccc(Cl)c2)sc1=O -13.4%
